# Measured values from PubChem BioAssay (Tox21).
# A number with no mark means an inactive call. The source made the active and inactive calls. The call rests on the fitted dose curve; in most records, active means well fitted curve in the direction sought with a large enough effect in the repeat runs; inconclusive means weak or mixed curves; inactive means flat fitted curve, though single readings scatter.
# Assay: qHTS assay to test for compound auto fluorescence at 535 nm (green) in HepG2 cell free culture (AID 720686)
# Conditions: Cell-free medium, green autofluorescence 485/535 nm; series mostly up to 91.3 µM
# Text: U.S. Tox21 Program National Center for Advancing Translational Sciences [NCATS] NIH Chemical Genomics Center [NCGC] U.S. Environmental Protection Agency [EPA] National Institutes of Environmental Health Sciences [NIEHS] National Toxicology Program [NTP] U.S. Food and Drug Administration [FDA] Tox21 Assay Overview: Compound auto fluorescence often interferes with screening of the compound library against various biological targets and signaling pathways. Some of these compounds may have fluorophoric properties. Such properties may interfere with the assay outputs resulting in false positives and/or negatives. To decrease such complications and ensure the compound activities are relevant in terms of biological response, the Tox21 10K compound library was screened for auto fluorescence. From the fluorophores used as reporter signals in our screening assays, the auto fluorescence equivalencies of compounds against three fluorophores have been evaluated: Triamterene, Fluorescein and Rose Bengal sodium for blue, green and red fluorescence, respectively. The fluorescence intensities were measured using Excitation/Emission wavelengths at 405/460nm, 485/535nm and 540/590nm for blue, green and red labels, respectively. This assay includes the green fluorescence data.
# Tox21 Assay Protocol Summary: 5 uL of culture medium (MEM containing 10% FBS) per well was dispensed into black wall/clear bottom 1536-well plates using a Multidrop Combi Dispenser (ThermoFisher Scientific, Waltham, MA). After 23 nL compound or DMSO vehicle was transferred into assay plate by a pintool work station (Kalypsys, San Diego, CA), fluorescence intensities in the assay plates were measured by an Envision (PerkinElmer, Shelton, CT) plate reader using three labels for measuring blue, green and red fluorescence at […] 460, 535 and 590nm respectively.
# On the % scale 0 is the no-effect control and ±100 the full control effect.
Compound,outcome,"fluorescence, % of fluorescein control"
CCCSP(=S)(OCC)Oc1ccc(SC)cc1 (stereo not given),inactive,–
Nc1ccc2c(c1)Cc1ccccc1-2,inactive,–
C[N+](C)(C)CC1CO1 (stereo not given),inactive,–
CC(C)(C)CC(C)(C)c1ccc(O)cc1,inactive,–
CCCC1CCCCN1 (stereo not given),inactive,–
COc1cc(C[C@@H](C)N)c(OC)cc1Br,inactive,–
C[C@H]1O[C@H](OC2[C@@H](O)[C@@H](O)C(O)[C@H](O)[C@H]2O)[C@@H](N)C[C@@H]1N=C(N)C(=O)O (stereo not given in full),inactive,–
CC(Oc1cc(Cl)c(Cl)cc1Cl)C(=O)O (stereo not given),inactive,–
CCC(C)(C)c1ccc(O)c(C(C)(C)CC)c1,inactive,–
c1ccc2sc(SNC3CCCCC3)nc2c1,inactive,–
CC[N+]1(CCOC(=O)C(O)(c2ccccc2)c2ccccc2)CCCCC1,inactive,–
COc1ccc(C(O)(c2cncnc2)C2CC2)cc1 (stereo not given),inactive,–
CCC(C)Cl (stereo not given),inactive,–
CN(C)C(=O)Nc1cccc(OC(=O)NC(C)(C)C)c1,inactive,–
O=[N+]([O-])c1cc(Cl)c(Cl)cc1Cl,inactive,–
CCCCCCCCn1sccc1=O,inactive,–
CC(C)[C@@H](C(=O)O[C@@H](C#N)c1cccc(Oc2ccccc2)c1)c1ccc(Cl)cc1,inactive,–
C[C@]12C=CC3=C4CCC(=O)C=C4CC[C@H]3[C@@H]1CC[C@@H]2O,inactive,–
CN(C1CCCCC1)C1CCCCC1,inactive,–
Cc1nc(N(C)C)nc(OC(=O)N(C)C)c1C,inactive,–

Compound,outcome,"fluorescence, % of fluorescein control"
CCCCCCCCCCCCN=C(N)N,–,-0.0679% [at 3.72 µM]
COc1cc(CC(C)N)c(OC)cc1Br (stereo not given),inactive,–
CCCC[P+](CC)(CCCC)CCCC (tested in a mixture with another compound),inactive,–
C1CS1,inactive,–
O=C(O)C(F)(F)C(F)(F)C(F)(F)C(F)(F)C(F)(F)C(F)(F)C(F)(F)C(F)(F)F,inactive,–
CCCN(CCOc1c(Cl)cc(Cl)cc1Cl)C(=O)n1ccnc1,inactive,–
CCCC(C)(COC(N)=O)COC(=O)NC(C)C (stereo not given),inactive,–
COc1ccc(C(=O)c2c(C)n(CCN3CCOCC3)c3ccccc23)cc1,inactive,–
CCN(C(C)=O)c1cccc(-c2ccnc3c(C#N)cnn23)c1,inactive,–
CC(C)(C)OOC(C)(C)CCC(C)(C)OOC(C)(C)C,inactive,–
Cc1ccc2c(C)cccc2c1,inactive,–
C=CCOCC1CO1 (stereo not given),inactive,–
CCC1(CCC(C)C)C(=O)NC(=O)NC1=O,inactive,–
C=CC(C)(CCC=C(C)C)OC(=O)c1ccccc1N (stereo not given),inactive,–
C[CH2][Hg][S]c1ccccc1C(=O)O,inactive,–
COc1ccccc1N1CCNCC1,inactive,–
CC(=O)OC(c1ccccc1)C(Cl)(Cl)Cl (stereo not given),inactive,–
O=C(O)C(O)C(O)C(=O)O (stereo not given),inactive,–
CN(C)N,inactive,–
O=P(OCC(Br)CBr)(OCC(Br)CBr)OCC(Br)CBr (stereo not given),inactive,–
